Screens (PubChem)
CYP2C9 inh – inhibitors of human CYP2C9 | CYP2C9 Supersomes, luciferin-H conversion, luminescence | P11712 | actives 20% (n = 96,000) | inhibition, % at 5 µM;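 active means blocking of liver enzyme CYP2C9 beyond about 50% at 5 µM, limit read from the data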
Target sequence (P11712 whole entry, looked up): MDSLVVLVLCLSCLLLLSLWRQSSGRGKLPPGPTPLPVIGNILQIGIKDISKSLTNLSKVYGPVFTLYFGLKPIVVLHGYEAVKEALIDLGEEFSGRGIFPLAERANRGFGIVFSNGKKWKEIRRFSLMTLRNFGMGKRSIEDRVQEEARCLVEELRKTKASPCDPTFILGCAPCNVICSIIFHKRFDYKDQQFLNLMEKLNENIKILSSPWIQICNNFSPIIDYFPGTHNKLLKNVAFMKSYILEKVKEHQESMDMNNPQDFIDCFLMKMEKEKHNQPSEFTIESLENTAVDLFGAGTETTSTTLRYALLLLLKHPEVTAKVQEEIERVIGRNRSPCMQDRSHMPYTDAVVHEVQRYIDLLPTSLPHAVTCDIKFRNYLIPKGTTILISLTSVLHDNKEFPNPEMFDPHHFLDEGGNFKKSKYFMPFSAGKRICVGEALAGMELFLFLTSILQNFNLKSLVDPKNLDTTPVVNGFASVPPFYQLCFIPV
CYP2C9 activ – CYP2C9 (human) activation. activation factor at 5 µM. actives 1.4% (n = 96,000). AID 1024. P11712. recombinant CYP2C9, luciferin-H conversion, luminescence; active compounds read high; factor 1 = untreated enzyme, 0 = blocked;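 active means activation factor of 2 or more for CYP2C9 at a 5 µM dose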
CYP2C19 inh – blocks human cytochrome P450 2C19. CYP2C19 Supersomes, luciferin-H EGE luminescence, 30 min. AID 778. P33261. inhibition, % at 5 µM. actives 21% (n = 96,000);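 active means CYP2C19 inhibition above a set limit at 5 µM in the primary screen, cut at about 50% in these data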
CYP2C19 activ – increases human CYP2C19 enzyme activity. activation factor at 5 µM. recombinant CYP2C19, luciferin-H EGE luminescence; active compounds read high; 0 = fully inhibited enzyme, 1 = untreated enzyme. 96,000 tested, under 10 active. P33261;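 active means activation factor of at least 2 at 5 µM in the primary screen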
Cav32 inh – inhibitors of human Cav3.2 T-type calcium channel; Cav3.2-expressing cells, Fluo-4 calcium fluorescence FDSS; active compounds read low; O95180; AID 449739; actives 4% (n = 100,000); B-score at 10 µM;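 active means single-dose well whose peak fluorescence ratio is a statistical outlier from its plate by either plate-standardised score or position-corrected B-score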
Large screens that a line does not name were inactive. Only some compounds are listed: those with a hit (about 27% of all), similar ones and a draw of the others.

COc1ccc2c(C)cc(N3CCN(c4ccc(F)cc4)CC3)nc2c1	CYP2C9 activ 2.3, CYP2C19 inh 83
CCOC(=O)CNC(c1ccccc1)c1cc(Br)ccc1NC(=O)OCC (stereo not drawn)	CYP2C9 inh 56.4, Cav32 inh -5.91
CCc1ccc(C2CC(c3ccc(F)cc3)Nc3nc(N)nn32)cc1 (stereo not drawn)	CYP2C19 inh 51
COCCN(C(=O)Cc1cccs1)C(C(=O)NCc1ccc(OC)cc1)c1ccccc1 (stereo not drawn)	none
CCCC(=O)CN1C(=O)C2(OCCO2)c2ccccc21	none
COc1ccc(C(=O)Nc2cccc(C(=O)N3CCN(C)CC3)c2)cc1	none
Cc1cccc(-n2c(CCCN3C(=O)c4ccccc4C3=O)nc3ccccc3c2=O)n1	CYP2C19 inh 52 (no result: Cav32 inh)
O=C(CCc1ccccc1)Nc1ccc(NC(=O)c2ccco2)cc1	CYP2C9 inh 82, CYP2C19 inh 71
Cc1cc(C)n(CC(O)COc2ccccc2C(=O)Nc2ccccc2)n1 (stereo not drawn)	CYP2C9 inh 88, CYP2C19 inh 91
O=C(OCC(=O)N1CCN(C(=O)c2ccco2)CC1)c1ccccc1OCc1ccccc1	CYP2C9 inh 86.7, CYP2C19 inh 63.7
O=C(Cn1ncc2c1-c1ccccc1OC2)Nc1ccc(S(=O)(=O)N2CCCCC2)cc1	CYP2C9 inh 68
Cc1ccc(NC(=O)c2ccc(CN3CCN(C)CC3)cc2)cc1Nc1nccc(-c2cccnc2)n1	none (no result: CYP2C9 inh, CYP2C9 activ, CYP2C19 inh, CYP2C19 activ)
Clc1ccc(OCc2nnc(SCCN3CCCCC3)n2Cc2ccco2)cc1	none
c1ccc(C(c2nnnn2C2CCCC2)N2CCCCCC2)nc1 (stereo not drawn)	CYP2C19 inh 52
CCCc1[nH]nc2c1C(C1CCCCC1)C(C#N)=C(N)O2 (stereo not drawn)	none (no result: Cav32 inh)
CC1=C2C(CCS2(=O)=O)CC2(C1)C(=O)OC(C)(C)OC2=O (stereo not drawn)	CYP2C19 inh 82
Cc1cc(C)cc(N(C(=O)C(F)(F)F)C(C(=O)NC2CCCCC2)c2cccs2)c1 (stereo not drawn)	none
CC(=O)O[C@H]1C[C@@]2(C)[C@@H](C[C@@H](O)[C@H]3[C@@]4(C)CC[C@@H](O)[C@@H](C)C4CC[C@@]32C)/C1=C(\CCC=C(C)C)C(=O)O (stereo partly drawn)	none (no result: CYP2C9 inh, CYP2C9 activ, CYP2C19 inh, CYP2C19 activ)
Nc1ncnc2nc(SCc3ccc(Cl)cc3Cl)[nH]c12	CYP2C9 inh 58.9, CYP2C19 inh 67.0 (no result: Cav32 inh)
COC(=O)[C@H](CCSC)NC(=O)Nc1ccc(OC)cc1OC	none
COc1ccc(/C=C(/C(=O)Nc2ccccc2C(=O)N2CCCC2)c2ccccc2)cc1	none
O=S(=O)(c1ccc(F)c(Cl)c1)N1CCCC1	CYP2C19 inh 54
COC(=O)Cc1[nH]nc2c1C(C1C=CCCC1)C(C#N)=C(N)O2 (stereo not drawn)	CYP2C9 inh 60, CYP2C19 inh 70
COc1ccc(N(CC(=O)Nc2cccc(C(=O)O)c2)S(=O)(=O)c2c(C)noc2C)cc1	CYP2C9 inh 68
CCOC(=O)c1nnn(-c2nonc2N)c1-c1ccc(OC)cc1	CYP2C9 inh 80.1, CYP2C19 inh 98.1
Cc1cc(C)cc(NC(=S)NCc2ccc3c(c2)OCO3)c1	Cav32 inh -4.8 (no result: CYP2C9 inh, CYP2C9 activ, CYP2C19 inh, CYP2C19 activ)
Cc1ccc2nc(C(=O)O)c(C(=O)O)nc2c1	none
O=C(NCc1ccco1)c1n[nH]c(=O)c2ccccc12	none
CCOC(=O)NC(=O)CSc1nnc(C)s1	none
Cc1nn(Cc2c(Cl)cccc2Cl)c(C)c1N	none (no result: CYP2C9 inh, CYP2C9 activ, CYP2C19 inh, CYP2C19 activ)
O=C(Nc1cccnc1)c1ccc(Cl)c(S(=O)(=O)N2CCCCCC2)c1	CYP2C9 inh 85, CYP2C19 inh 88
Cc1cc(C)nc(SCNC(=O)c2ccc(F)cc2)n1	CYP2C19 inh 62
Cc1nc2ccccn2c1/C(O)=C1\C(=O)C(=O)N(CCCn2ccnc2)C1c1ccncc1 (stereo not drawn)	none
Fc1cccc(Cl)c1-c1nnc2ccc(N3CCOCC3)nn12	none
CC1CCCN(C(=O)CSCC(=O)Nc2nc(-c3cccs3)cs2)C1 (stereo not drawn)	Cav32 inh -5.23
CCOC(=O)c1c(N2C(=O)C3CC(C)=C(C)CC3C2=O)sc(C)c1C (stereo not drawn)	none
CCc1nc(Nc2ccc(OC)c(OC)c2)c2nnn(Cc3ccccc3Cl)c2n1	none (no result: CYP2C9 inh, CYP2C9 activ, CYP2C19 inh, CYP2C19 activ)
CCOC(=O)c1cc(C#N)c(SC)nc1-c1ccccc1	none
O=C(CN1CCCCC1)Nc1ccccc1NC(=O)CN1CCCCC1	none
COc1ccc2nc(NCCCNC(=O)c3cc(OC)c(OC)c(OC)c3)c(C#N)cc2c1	none
O=C(O)CSCC(=O)NCc1ccccc1	none
COc1ccc(NC(=O)CSc2nc(N3CCCCC3)nc(N3CCCCC3)n2)cc1	none
Cc1csc(SCC(=O)c2cc(C)n(Cc3cccs3)c2C)n1	CYP2C9 inh 50, CYP2C19 inh 84, Cav32 inh -4
O=C(COC(=O)c1cc(-c2ccco2)nc2ccccc12)NCc1ccccc1	CYP2C9 inh 61
O=C(Nc1nnc(C2CC2)s1)c1ccncc1	CYP2C9 inh 55.8
COC(=O)CN(Cc1ccco1)S(=O)(=O)c1ccccc1	none
CCOC(=O)C1CCCN(Cc2cc(OC)c(O)c(OC)c2)C1 (stereo not drawn)	none
COC(=O)c1cc2ccsc2n1Cc1cc(=O)n2ccccc2n1	CYP2C9 inh 92.3, CYP2C19 inh 52.6
